Measured values from PubChem BioAssay (NCI).
About 79,000 compounds went through this panel and 15% of them were active in at least one assay; those are over-represented in the sample as a whole. Rule as the data show it: active = growth inhibition above about 70%; inactive = the rest.

Tests used:
[1] = NCI Yeast Anticancer Drug Screen. Data for the rad50 strain (AID 155);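 also: 0% = growth of vehicle-only cultures of the same strain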; conditions: S. cerevisiae rad50 strain growth inhibition; at 50.0 µM; hits give high values
Procedure, shortened: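 DNA repair mutant yeast, compound exposure, growth read-out; inhibition is taken relative to vehicle.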

[2] = NCI Yeast Anticancer Drug Screen. Data for the mec2-1 strain (AID 157); conditions: S. cerevisiae mec2-1 strain, at 50.0 µM, hits give high values
Procedure, shortened: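 Test agents were screened against the mec2-1 yeast strain, with defined DNA repair or cell cycle alteration. Growth was scored as inhibition against vehicle-only controls.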

[3] = NCI Yeast Anticancer Drug Screen. Data for the sgs1 mgt1 strain (AID 161);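 also: 0% = growth of cultures given vehicle only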; conditions: S. cerevisiae sgs1 mgt1 strain, at 50.0 µM, hits give high values
Procedure, shortened: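 Read-out: growth inhibition vs vehicle controls. Cells: mutant yeast strain deficient in DNA damage repair.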

[4] = NCI Yeast Anticancer Drug Screen. Data for the cln2 rad14 strain (AID 165);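 also: 0% = growth equal to vehicle treated cultures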; conditions: S. cerevisiae cln2 rad14 strain, at 50.0 µM, hits give high values
Procedure, shortened: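 Growth of compound-exposed yeast (cln2 rad14 genotype) measured and expressed as inhibition relative to vehicle.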

[5] = NCI Yeast Anticancer Drug Screen. Data for the bub3 strain (AID 167); conditions: S. cerevisiae bub3 mutant strain, at 50.0 µM, hits give high values
Procedure, shortened: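 In this screen, a yeast mutant lacking normal mitotic checkpoint function is challenged with compound. Relative growth versus vehicle gives the inhibition value.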

[6] = NCI Yeast Anticancer Drug Screen. Data for the mlh1 rad18 strain (AID 175); conditions: S. cerevisiae mlh1 rad18 strain growth inhibition; at 50.0 µM; hits give high values
Procedure, shortened: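 In this whole-cell yeast screen, a strain with altered DNA damage repair is challenged with compound, and its growth is measured against matched vehicle-treated controls.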

Measured: growth inhibition

COC(=O)C(/C(=N/NC(N)=O)C(=O)Nc1c(C)cccc1C(C)(C)C)c1nc2ccc(Cl)cc2[nH]c1=O (centres undefined)
inactive: [1] -3.9% | [2] -15.7% | [3] -7.4% | [4] 3.3% | [5] -11.2% | [6] 0.1%

O=c1[nH]cc(O)c(=O)[nH]1
inactive: [1] -25.1% | [2] -41.3% | [3] -8.95% | [4] 12.7% | [5] -17.8% | [6] 6.4%

O=C1CN(c2cccc(Cl)c2)C(=O)CN1CCN1CC(=O)N(c2cccc(Cl)c2)CC1=O
inactive: [1] -35.2% | [2] -11.7% | [3] -19.6% | [4] -7.8% | [5] -37.5% | [6] -32.2%

CC(=O)OC1CCC2(C)C(=CCC3C2CCC2(C)C3CCC23SCCS3)C1 (centres undefined)
inactive: [1] 24% | [2] -3% | [3] 4.25% | [4] -60.1% | [5] -2.9% | [6] 9.6%
